# Source: PubChem BioAssay (EPA / NIEHS)
# Results filed as inconclusive are left out. The source made the active and inactive calls. Rule for the calls, unless noted: active = hit-call score of the fitted dose curve at least 0.9, where 1 is the maximum; inconclusive = response in the unintended direction; inactive = score below 0.9.
# Legend:
# [1] = target: human Fibroblast Growth Factor Receptor 1 (FGFR1), FGFR1 (gene 2260) (UniProt P11362); assay: NVS_ENZ_hFGFR1: NovaScreen (NVS) Enzymatic Assay for human Fibroblast Growth Factor Receptor 1 (FGFR1) (AID 2283159)
# human Fibroblast Growth Factor Receptor 1 (FGFR1), FGFR1 (gene 2260), sequence (P11362 whole entry, looked up): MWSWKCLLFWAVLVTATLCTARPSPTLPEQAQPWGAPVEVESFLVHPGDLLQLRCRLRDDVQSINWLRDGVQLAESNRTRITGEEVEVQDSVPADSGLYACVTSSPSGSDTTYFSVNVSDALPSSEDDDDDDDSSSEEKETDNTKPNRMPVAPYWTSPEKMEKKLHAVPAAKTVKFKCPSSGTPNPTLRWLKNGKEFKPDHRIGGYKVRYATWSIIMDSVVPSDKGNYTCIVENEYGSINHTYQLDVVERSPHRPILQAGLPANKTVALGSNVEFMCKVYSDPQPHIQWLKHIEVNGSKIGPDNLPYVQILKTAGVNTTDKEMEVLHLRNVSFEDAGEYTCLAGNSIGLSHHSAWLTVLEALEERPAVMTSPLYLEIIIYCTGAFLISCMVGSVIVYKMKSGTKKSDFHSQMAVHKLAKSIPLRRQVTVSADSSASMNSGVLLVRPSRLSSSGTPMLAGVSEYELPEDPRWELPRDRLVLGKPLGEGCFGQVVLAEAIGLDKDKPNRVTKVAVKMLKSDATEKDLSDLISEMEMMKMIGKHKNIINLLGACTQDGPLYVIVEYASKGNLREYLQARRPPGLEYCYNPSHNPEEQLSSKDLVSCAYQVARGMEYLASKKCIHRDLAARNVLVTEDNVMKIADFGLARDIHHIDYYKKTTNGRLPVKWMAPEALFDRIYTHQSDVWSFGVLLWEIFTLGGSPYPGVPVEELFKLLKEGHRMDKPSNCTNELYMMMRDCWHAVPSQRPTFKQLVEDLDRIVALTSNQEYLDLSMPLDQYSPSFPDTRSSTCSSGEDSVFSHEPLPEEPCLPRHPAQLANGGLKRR
# Summary of the method: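 Cell-free recombinant kinase with fluorescent substrate, product separated by electrophoretic mobility shift; read 1 hour after dosing, loss of signal relative to DMSO. Initial screen in duplicate at 25 uM, actives followed in concentration series.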
# [2] = target: Voltage-dependent N-type calcium channel subunit alpha-1B (Rattus norvegicus) (UniProt Q02294); assay: NVS_IC_rCaChN: NovaScreen (NVS) Ion Channel Assay for rat Calcium Channel, Type N (CaChN) (AID 2283317)
# [3] = target: human MET Proto-Oncogene, Receptor Tyrosine Kinase (MET), MET (gene 4233) (UniProt P08581); assay: NVS_ENZ_hMet: NovaScreen (NVS) Enzymatic Assay for human MET Proto-Oncogene, Receptor Tyrosine Kinase (MET) (AID 2283180)
# human MET Proto-Oncogene, Receptor Tyrosine Kinase (MET), MET (gene 4233), sequence (P08581 whole entry, looked up): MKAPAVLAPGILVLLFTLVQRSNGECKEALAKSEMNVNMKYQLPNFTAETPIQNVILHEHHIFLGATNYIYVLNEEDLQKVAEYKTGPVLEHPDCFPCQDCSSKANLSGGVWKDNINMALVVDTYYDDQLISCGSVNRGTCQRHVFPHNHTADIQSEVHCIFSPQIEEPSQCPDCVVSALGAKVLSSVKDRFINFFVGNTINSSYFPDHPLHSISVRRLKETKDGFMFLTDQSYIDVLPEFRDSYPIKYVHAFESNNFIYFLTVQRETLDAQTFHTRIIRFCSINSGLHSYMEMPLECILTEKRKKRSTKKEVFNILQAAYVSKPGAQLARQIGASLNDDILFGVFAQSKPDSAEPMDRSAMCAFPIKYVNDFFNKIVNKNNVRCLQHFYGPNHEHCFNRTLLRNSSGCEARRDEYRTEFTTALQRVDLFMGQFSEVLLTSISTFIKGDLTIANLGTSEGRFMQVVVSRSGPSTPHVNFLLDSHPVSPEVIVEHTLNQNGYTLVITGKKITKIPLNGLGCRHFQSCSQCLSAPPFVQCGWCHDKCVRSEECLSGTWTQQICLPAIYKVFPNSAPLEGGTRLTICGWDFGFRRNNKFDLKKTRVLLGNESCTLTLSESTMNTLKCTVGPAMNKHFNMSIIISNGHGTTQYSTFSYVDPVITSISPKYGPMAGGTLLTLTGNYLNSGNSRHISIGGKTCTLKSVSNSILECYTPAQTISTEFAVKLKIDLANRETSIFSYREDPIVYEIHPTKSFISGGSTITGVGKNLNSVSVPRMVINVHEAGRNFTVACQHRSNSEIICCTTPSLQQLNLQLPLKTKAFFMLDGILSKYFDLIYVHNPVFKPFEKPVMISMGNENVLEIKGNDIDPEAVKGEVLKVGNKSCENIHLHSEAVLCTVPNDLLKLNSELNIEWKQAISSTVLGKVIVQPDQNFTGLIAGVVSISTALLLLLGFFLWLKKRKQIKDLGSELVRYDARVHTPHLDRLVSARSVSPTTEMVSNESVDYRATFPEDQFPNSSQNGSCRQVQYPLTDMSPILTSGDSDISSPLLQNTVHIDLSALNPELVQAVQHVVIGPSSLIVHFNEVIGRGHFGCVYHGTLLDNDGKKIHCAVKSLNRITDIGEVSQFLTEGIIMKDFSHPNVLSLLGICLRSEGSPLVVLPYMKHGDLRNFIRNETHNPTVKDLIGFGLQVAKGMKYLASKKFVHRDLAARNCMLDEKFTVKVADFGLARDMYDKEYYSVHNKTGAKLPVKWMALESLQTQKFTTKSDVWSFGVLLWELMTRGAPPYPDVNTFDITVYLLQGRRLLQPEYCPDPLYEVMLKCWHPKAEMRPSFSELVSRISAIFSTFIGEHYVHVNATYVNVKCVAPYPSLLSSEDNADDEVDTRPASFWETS
# Summary of the method: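 Cell-free MET kinase assay using recombinant protein and fluorescent substrate, with mobility-shift separation; read 1 h after dosing. Primary duplicate at 25 uM; actives in singleton concentration-response to 50 uM maximum. Signal loss versus DMSO.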
# [4] = target: human Mitogen-Activated Protein Kinase 1 (MAPK 1), MAPK1 (gene 5594) (UniProt P28482); assay: NVS_ENZ_hMAPK1: NovaScreen (NVS) Enzymatic Assay for human Mitogen-Activated Protein Kinase 1 (MAPK 1) (AID 2283175)
# human Mitogen-Activated Protein Kinase 1 (MAPK 1), MAPK1 (gene 5594), sequence (P28482 whole entry, looked up): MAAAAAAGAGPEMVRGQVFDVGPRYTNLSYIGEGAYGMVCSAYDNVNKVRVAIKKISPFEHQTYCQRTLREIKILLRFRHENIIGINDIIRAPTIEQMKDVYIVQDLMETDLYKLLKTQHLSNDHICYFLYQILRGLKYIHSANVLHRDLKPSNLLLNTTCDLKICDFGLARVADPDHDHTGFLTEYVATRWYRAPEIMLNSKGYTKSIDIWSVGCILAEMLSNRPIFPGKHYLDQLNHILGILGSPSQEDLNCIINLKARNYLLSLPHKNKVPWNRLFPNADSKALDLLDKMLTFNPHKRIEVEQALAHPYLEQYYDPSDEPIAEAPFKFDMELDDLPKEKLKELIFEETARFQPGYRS
# Summary of the method: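 Cell-free recombinant human MAPK1 enzymatic assay, fluorescence/electrophoretic mobility shift read at 1 h; loss of signal vs DMSO. Primary screen in duplicate at 25 uM; actives (e.g. ≥30% inhibition) run as concentration-response up to 50 uM.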
# [5] = target: human Tyrosine Protein Kinase Receptor Tie-2 (Tie2), TEK (gene 7010) (UniProt Q02763); assay: NVS_ENZ_hTie2: NovaScreen (NVS) Enzymatic Assay for human Tyrosine Protein Kinase Receptor Tie-2 (Tie2) (AID 2283225)
# Summary of the method: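 Recombinant human Tie2 kinase activity was read cell-free by fluorescence with electrophoretic mobility shift, 1 hour after dosing. The screen used 25 uM in duplicate, then concentration-response up to 50 uM. Signal loss was scored against DMSO.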
# [6] = target: rat Monoamine Oxidase, MAO-B, Central (MAOBC), Maob (gene 25750) (UniProt P19643); assay: NVS_ENZ_rMAOBC: NovaScreen (NVS) Enzymatic Assay for rat Monoamine Oxidase, MAO-B, Central (MAOBC) (AID 2283238)
# rat Monoamine Oxidase, MAO-B, Central (MAOBC), Maob (gene 25750), sequence (P19643 whole entry, looked up): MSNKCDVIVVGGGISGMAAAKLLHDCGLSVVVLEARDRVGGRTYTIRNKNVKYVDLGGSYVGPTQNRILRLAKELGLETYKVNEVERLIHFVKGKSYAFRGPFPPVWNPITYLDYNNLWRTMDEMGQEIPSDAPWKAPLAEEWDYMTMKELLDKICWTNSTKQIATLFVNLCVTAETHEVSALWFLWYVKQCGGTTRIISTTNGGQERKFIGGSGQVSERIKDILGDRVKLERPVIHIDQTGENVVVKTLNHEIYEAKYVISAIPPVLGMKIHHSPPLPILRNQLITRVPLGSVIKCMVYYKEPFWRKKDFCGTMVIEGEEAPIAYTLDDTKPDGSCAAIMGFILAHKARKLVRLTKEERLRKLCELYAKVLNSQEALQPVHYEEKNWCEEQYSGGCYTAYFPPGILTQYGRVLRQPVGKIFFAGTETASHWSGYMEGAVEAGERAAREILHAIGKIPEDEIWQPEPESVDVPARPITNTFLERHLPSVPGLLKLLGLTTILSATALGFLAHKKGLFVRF
# Summary of the method: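 MAO-B activity in rat brain tissue preparation, cell-free, measured radiometrically by scintillation counting 1.17 h after dosing. Screened in duplicate at 25 uM; actives then in concentration-response up to 50 uM. Loss of signal versus DMSO scored.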
# [7] = tested on: rat Monoamine Oxidase, MAO-A, Central (MAOAC), gene 29253; assay: NVS_ENZ_rMAOAC: NovaScreen (NVS) Enzymatic Assay for rat Monoamine Oxidase, MAO-A, Central (MAOAC) (AID 2283243);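 note: potency refers to inhibition seen as signal drop below DMSO baseline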
# Summary of the method: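 Rat brain tissue extract served as the cell-free enzyme source; activity was measured by radiometric scintillation counting 1.5 hours after compound addition. Loss of signal relative to DMSO baseline indicated inhibition; primary screen at 25 uM in duplicate.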
# [8] = target: Norway rat Vesicular Monoamine Transporter (VMAT2), neurotransmitter transporter, Slc18a2 (gene 25549) (UniProt Q01827); assay: NVS_TR_rVMAT2: NovaScreen (NVS) Transporter Assay for Norway rat Vesicular Monoamine Transporter (VMAT2), neurotransmitter transporter (AID 2283376);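 note: actives lower the bound radioligand signal below the DMSO level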
# Norway rat Vesicular Monoamine Transporter (VMAT2), neurotransmitter transporter, Slc18a2 (gene 25549), sequence (Q01827 whole entry, looked up): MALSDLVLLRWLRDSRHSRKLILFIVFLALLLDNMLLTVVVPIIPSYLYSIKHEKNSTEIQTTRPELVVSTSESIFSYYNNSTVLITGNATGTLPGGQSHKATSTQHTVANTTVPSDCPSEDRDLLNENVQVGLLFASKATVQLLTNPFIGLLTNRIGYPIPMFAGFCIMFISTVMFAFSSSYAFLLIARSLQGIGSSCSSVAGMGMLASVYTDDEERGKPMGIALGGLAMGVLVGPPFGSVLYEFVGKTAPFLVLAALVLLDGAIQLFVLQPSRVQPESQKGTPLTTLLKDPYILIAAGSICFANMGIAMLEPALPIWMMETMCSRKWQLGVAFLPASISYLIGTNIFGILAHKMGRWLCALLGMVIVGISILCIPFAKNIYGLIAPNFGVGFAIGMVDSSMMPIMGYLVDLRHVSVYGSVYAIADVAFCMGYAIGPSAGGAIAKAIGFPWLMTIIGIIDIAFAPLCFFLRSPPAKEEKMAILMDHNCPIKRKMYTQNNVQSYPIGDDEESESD
# Summary of the method: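 Radioligand displacement binding on rat forebrain tissue preparation, filter-based scintillation read-out 1 hour after dosing. Primary screen in duplicate at 25 uM, then concentration series for actives; loss of signal versus DMSO.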
# [9] = target: human Neonicotinoid receptor (NNR), CHRNA2 (gene 1135) (UniProt Q15822); assay: NVS_LGIC_hNNR_NBungSens: NovaScreen (NVS) Ligand-Gated Ion Channel Assay for human Neonicotinoid receptor (NNR) (AID 2283313)
# human Neonicotinoid receptor (NNR), CHRNA2 (gene 1135), sequence (Q15822 whole entry, looked up): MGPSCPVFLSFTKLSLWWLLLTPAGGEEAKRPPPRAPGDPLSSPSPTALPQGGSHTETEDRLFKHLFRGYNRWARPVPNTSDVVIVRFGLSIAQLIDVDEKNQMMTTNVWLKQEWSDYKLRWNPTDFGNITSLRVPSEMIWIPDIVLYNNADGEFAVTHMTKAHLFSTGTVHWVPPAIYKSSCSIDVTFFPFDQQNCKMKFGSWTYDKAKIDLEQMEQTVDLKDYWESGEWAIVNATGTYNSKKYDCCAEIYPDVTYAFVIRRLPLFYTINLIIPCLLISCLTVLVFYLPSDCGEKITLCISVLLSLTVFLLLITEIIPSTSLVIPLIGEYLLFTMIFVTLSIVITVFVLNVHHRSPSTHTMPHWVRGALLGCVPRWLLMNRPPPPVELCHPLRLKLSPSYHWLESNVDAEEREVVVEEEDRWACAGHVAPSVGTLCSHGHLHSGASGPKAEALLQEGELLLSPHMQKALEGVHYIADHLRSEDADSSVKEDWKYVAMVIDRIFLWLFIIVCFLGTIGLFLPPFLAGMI
# Summary of the method: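 Radioligand displacement on human neuroblastoma membranes, 2 h, filter-based scintillation counting. Primary screen in duplicate at 25 uM; chemicals passing threshold (e.g. 30% inhibition) run singleton concentration-response to 50 uM; loss of binding fitted versus DMSO.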
# [10] = target: human Matrix Metalloproteinase-1 (MMP1), MMP1 (gene 4312) (UniProt P03956); assay: NVS_ENZ_hMMP1: NovaScreen (NVS) Enzymatic Assay for human Matrix Metalloproteinase-1 (MMP1) (AID 2283181)
# human Matrix Metalloproteinase-1 (MMP1), MMP1 (gene 4312), sequence (P03956 whole entry, looked up): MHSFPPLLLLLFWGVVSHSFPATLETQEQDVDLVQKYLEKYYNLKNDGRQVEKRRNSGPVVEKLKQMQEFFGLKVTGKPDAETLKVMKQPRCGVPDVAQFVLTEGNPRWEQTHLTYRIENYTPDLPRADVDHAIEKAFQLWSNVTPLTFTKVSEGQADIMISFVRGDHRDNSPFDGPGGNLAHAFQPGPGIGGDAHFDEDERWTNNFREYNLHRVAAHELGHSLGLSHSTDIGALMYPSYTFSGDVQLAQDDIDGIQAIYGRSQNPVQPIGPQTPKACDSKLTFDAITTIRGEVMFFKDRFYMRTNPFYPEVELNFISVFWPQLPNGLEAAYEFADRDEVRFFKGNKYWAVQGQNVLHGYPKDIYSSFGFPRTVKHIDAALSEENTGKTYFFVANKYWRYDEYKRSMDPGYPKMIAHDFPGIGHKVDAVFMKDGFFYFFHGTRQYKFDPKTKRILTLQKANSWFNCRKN
# Summary of the method: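 Human MMP1 enzyme activity measured by fluorescence 1 h after dosing, cell-free, with a specific substrate. Screened in duplicate at 25 uM; hits (e.g. 30% inhibition) run in concentration-response up to 50 uM; loss of signal versus DMSO.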
# [11] = target: rat Acetylcholinesterase (AChE), Ache (gene 83817) (UniProt P37136); assay: NVS_ENZ_rAChE: NovaScreen (NVS) Enzymatic Assay for rat Acetylcholinesterase (AChE) (AID 2283233)
# Summary of the method: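 Rat brain membrane acetylcholinesterase activity measured colorimetrically 0.33 h after compound addition, loss of signal relative to DMSO. Primary screen in duplicate at 25 uM; actives re-run as concentration-response with 50 uM top concentration.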
# [12] = tested on: guinea pig Atrionatriuretic Peptide Receptor A (ANPA), gene 100135578; assay: NVS_GPCR_gANPA: NovaScreen (NVS) G Protein-Coupled Receptor Assay for guinea pig Atrionatriuretic Peptide Receptor A (ANPA) (AID 2283291)
# Summary of the method: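 Radioligand binding to guinea pig cerebellar membranes was measured after 1 h by filter-based scintillation counting. Chemicals were tested in duplicate at 25 uM, with hits run in concentration-response to a maximum of 50 uM. Binding loss was fitted against DMSO.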
# [13] = target: rat Adenylate Cyclase, Forskolin Stimulated, Adcy5 (gene 64532) (UniProt Q04400); assay: NVS_ENZ_rACFSKBinding: NovaScreen (NVS) Enzymatic Assay for rat Adenylate Cyclase, Forskolin Stimulated (AID 2283232)
# Summary of the method: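 Rat forebrain membrane preparation, cell-free, read 1 h after dosing by filter-based scintillation counting. Primary screen in duplicate at 25 uM; actives (e.g. ≥30% inhibition) rerun in concentration-response up to 50 uM; fit versus DMSO.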
# [14] = Tanguay_ZF_120hpf_MUSC: Oregon State University Tanguay Lab 120 Hour Post-fertilization zebrafish Assay for Muscle Malformation (AID 2284401; active = hit-call score of the fitted dose curve at least 0.9, where 1 is the maximum; inactive = score below 0.9)
# Summary of the method: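 Dechorionated Tropical 5D wild-type zebrafish embryos exposed statically from 6 to 120 hpf at 28C, one per well, in 0.64% DMSO. Muscle malformation scored present/absent by brightfield microscopy at 120 hpf, fitted against DMSO.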
# [15] = target: human Protein Tyrosine Phosphatase Non-receptor Type 2 (PTPN2), PTPN2 (gene 5771) (UniProt P17706); assay: NVS_ENZ_hPTPN2: NovaScreen (NVS) Enzymatic Assay for human Protein Tyrosine Phosphatase Non-receptor Type 2 (PTPN2) (AID 2283207)
# Summary of the method: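 Cell-free recombinant enzyme with fluorescent substrate, product separated by electrophoretic mobility shift; read 1 h after dosing. Primary screen single concentration (25 uM) in duplicate; actives followed in concentration series; loss of signal versus DMSO.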
# [16] = CCTE_Harrill_HTTr_Apoptosis_PRF_DMEM_12hr: (Pilot) CCTE's 12-hour Apoptosis Assessment for the High-Throughput Transcriptomics (HTTr) Platform, in MCF-7 cells cultured in phenol red-free DMEM + 10% charcoal-stripped fetal bovine serum, Harrill Lab (AID 2283985; active = hit-call score of the fitted dose curve at least 0.9, where 1 is the maximum; inactive = score below 0.9)
# Summary of the method: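 MCF-7 cells in phenol red-free DMEM with 10% charcoal-stripped FBS, eight-point dilution series, 12 h exposure. Caspase-3/7 activation imaged by high content imaging with CellEvent Green reagent; bidirectional fit vs DMSO.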
# [17] = target: rat Monoamine Oxidase, MAO-B, Peripheral (MAOBP), Maob (gene 25750) (UniProt P19643); assay: NVS_ENZ_rMAOBP: NovaScreen (NVS) Enzymatic Assay for rat Monoamine Oxidase, MAO-B, Peripheral (MAOBP) (AID 2283242)
# [18] = target: rat Oxytocin Receptor (OXT), Oxtr (gene 25342) (UniProt P70536); assay: NVS_GPCR_rOXT: NovaScreen (NVS) G Protein-Coupled Receptor Assay for rat Oxytocin Receptor (OXT) (AID 2283330)
# Summary of the method: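 Radioligand displacement on rat uterine membranes, 1 h incubation, filter-based scintillation counting. Chemicals were screened in duplicate at 25 uM, and those passing threshold were retested in concentration-response up to 50 uM. Loss of binding was fitted versus DMSO.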
# [19] = target: human Phosphatase and Tensin Homolog (PTEN), PTEN (gene 5728) (UniProt P60484); assay: NVS_ENZ_hPTEN: NovaScreen (NVS) Enzymatic Assay for human Phosphatase and Tensin Homolog (PTEN) (AID 2283203)
# Summary of the method: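 Cell-free recombinant human PTEN with fluorescent substrate; product separated by electrophoretic mobility shift and read by fluorescence 1 h after dosing. Primary screen in duplicate at 25 uM, actives followed in concentration series versus DMSO.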
# [20] = target: rat Neurotensin Receptor (NTS), Ntsr1 (gene 366274) (UniProt P20789); assay: NVS_GPCR_rNTS: NovaScreen (NVS) G Protein-Coupled Receptor Assay for rat Neurotensin Receptor (NTS) (AID 2283308)
# rat Neurotensin Receptor (NTS), Ntsr1 (gene 366274), sequence (P20789 whole entry, looked up): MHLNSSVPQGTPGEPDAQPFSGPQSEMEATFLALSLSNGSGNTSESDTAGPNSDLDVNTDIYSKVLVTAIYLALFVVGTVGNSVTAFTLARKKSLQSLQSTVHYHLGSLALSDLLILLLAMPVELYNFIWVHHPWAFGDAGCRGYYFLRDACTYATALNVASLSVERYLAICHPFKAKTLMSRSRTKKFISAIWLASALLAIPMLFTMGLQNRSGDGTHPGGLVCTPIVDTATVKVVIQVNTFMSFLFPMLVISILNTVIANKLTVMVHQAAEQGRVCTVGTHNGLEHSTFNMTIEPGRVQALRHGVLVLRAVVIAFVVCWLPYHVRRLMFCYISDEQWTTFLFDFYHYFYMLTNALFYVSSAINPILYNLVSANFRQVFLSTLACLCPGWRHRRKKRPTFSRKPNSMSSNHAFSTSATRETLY
# Summary of the method: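 Rat forebrain membranes; radioligand binding with competitive displacement, read by filter-based scintillation counting 1 h after dosing. Primary screen in duplicate at 25 uM; actives (e.g., 30% inhibition) rerun in concentration-response up to 50 uM, loss-of-signal versus DMSO.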
# [21] = target: human p21 Activated Kinase 4 (PAK4), PAK4 (gene 10298) (UniProt O96013); assay: NVS_ENZ_hPAK4: NovaScreen (NVS) Enzymatic Assay for human p21 Activated Kinase 4 (PAK4) (AID 2283189)
# Summary of the method: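 Cell-free recombinant human PAK4 activity assay; fluorescent substrate and product separated by electrophoretic mobility shift, read 1 h after dosing. Initially tested in duplicate at 25 uM, relative to DMSO baseline.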
# PPP2CA (gene 5515) = PPP2CA (gene 5515) (UniProt P67775); assay: NVS_ENZ_hPPP2CA: NovaScreen (NVS) Enzymatic Assay for human Protein Phosphatase 2 Aatalytic subunit Alpha (PPP2CA) (AID 2283199)
# Summary of the method: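 Recombinant human PPP2CA with fluorescent substrate; product separated from substrate by electrophoretic mobility shift, read 1.33 h after dosing. Duplicate single-point at 25 uM, then singleton concentration-response up to 50 uM; loss of signal versus DMSO.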
smiles,measurement,setting,value
CC(C)(C)CC(C)(C)c1ccc(O)c(-n2nc3ccccc3n2)c1,outcome,[1],inactive
COC(=O)CCCCC(=O)OC,outcome,[1],inactive
same,outcome,[2],inactive
COCC(C)OCC(C)O (stereo not given),outcome,[1],inactive
same,outcome,[3],inactive
Nc1ccn([C@@H]2O[C@H](CO)[C@@H](O)[C@@H]2O)c(=O)n1,outcome,[4],inactive
[O-]n1ccccc1=S.[O-]n1ccccc1=S.[Zn+2],outcome,[1],inactive
same,outcome,[5],inactive
O=C(O)c1ccccc1,outcome,[1],inactive
same,outcome,[6],inactive
CC[C@H](C)[C@@H](C(=O)O)n1sc2ccccc2c1=O,outcome,[1],inactive
O=C(O)c1cccc(C[C@@H]2COc3ccc(OCc4nc5cc(F)ccc5s4)cc3[C@@H]2O)c1,outcome,[1],inactive
same,outcome,[4],inactive
same,AC50,[6],17.8 µM (active)
same,AC50,[7],21 µM (active)
same,outcome,[8],inactive
CC(C)(O)c1ccc(CNC(=O)c2cccnc2Oc2ccc(F)cc2)cc1,outcome,[1],inactive
CN(C)CCCN1c2ccccc2Sc2ccc(Cl)cc21,outcome,[1],inactive
same,AC50,[9],35.7 µM (active)
CCCCCCC(=O)O,outcome,[1],inactive
CCc1cc(C2=C(C(=O)O)N(c3ccccc3C(F)(F)F)S(=O)(=O)c3ccccc32)cc2c1OCO2,AC50,[10],12.3 µM (active)
CC(C)=CCC/C(C)=C\CO,outcome,[1],inactive
same,outcome,[11],inactive
CCCc1cc(=O)[nH]c(=S)[nH]1,outcome,[4],inactive
COCc1nnc(-c2ccc[n+]([O-])c2)n1-c1c(Cl)c(Cl)cc2[nH]c(=O)c(=O)[nH]c12,outcome,[1],inactive
same,outcome,[12],inactive
OCCC(F)(F)C(F)(F)C(F)(F)C(F)(F)C(F)(F)C(F)(F)F,outcome,[1],inactive
same,outcome,[13],inactive
same,outcome,[8],inactive
same,outcome,[14],inactive
CCCOc1ccc(S(=O)(=O)N2CCN(CC)CC2)cc1-c1nc2c(CC)n(Cc3ccccn3)nc2c(=O)[nH]1,outcome,[4],inactive
same,outcome,[2],inactive
CCc1nn(C2CCCCC2)c2cc(C3(C#N)CCC(C(=O)O)CC3)ccc12 (stereo not given),AC50,[10],12.1 µM (active)
CC(C)CCCCCCc1ccc(O)cc1,outcome,[1],inactive
same,outcome,[4],inactive
same,outcome,[3],inactive
same,outcome,[15],inactive
same,AC50,[16],61.8 µM (active)
CCc1nc(N)nc(N)c1-c1ccc(Cl)cc1,outcome,[3],inactive
Nc1ccccc1N,AC50,[3],32.2 µM (active)
CCN(Cc1cccnc1)C(=O)c1cccc(Cl)c1[C@]1(C)C(=O)N(Cc2ccc(OC)cc2OC)c2ccc(Cl)cc21,outcome,[3],inactive
same,outcome,[17],inactive
same,AC50,[7],2.51 µM (active)
same,AC50,[18],0.0728 µM (active)
CC[C@H](C)C(=O)O[C@H]1C[C@@H](C)C=C2C=C[C@H](C)[C@H](CC[C@@H]3C[C@@H](O)CC(=O)O3)[C@H]21,outcome,[1],inactive
same,outcome,[19],inactive
same,outcome,[5],inactive
same,outcome,[16],inactive
CCCCCCCC(=O)O,outcome,[1],inactive
same,outcome,[11],inactive
same,AC50,[9],37.4 µM (active)
O=C(OCCOCCOC(=O)c1ccccc1)c1ccccc1,outcome,[1],inactive
Cc1cn([C@H]2C[C@H](N=[N+]=[N-])[C@@H](CO)O2)c(=O)[nH]c1=O,outcome,[1],inactive
same,outcome,[4],inactive
same,outcome,[20],inactive
CCCOC(=O)c1cc(O)c(O)c(O)c1,outcome,[3],inactive
same,AC50,[10],16.1 µM (active)
same,outcome,[6],inactive
COc1ccc(OC(F)(F)F)cc1CN[C@H]1CCCN[C@H]1c1ccccc1,outcome,[1],inactive
same,outcome,[4],inactive
same,outcome,[3],inactive
same,outcome,[6],inactive
same,AC50,[17],36.5 µM (active)
same,AC50,[9],25 µM (active)
O=C1NC(=O)C(c2ccccc2)(c2ccccc2)N1,outcome,[3],inactive
OCC(CO)n1cnc(-c2ccc(F)cc2)c1-c1ccnc(Oc2ccccc2)n1,outcome,[3],inactive
CCCCc1ccc2c(n1)[C@@H](c1ccc(OC)cc1C[C@H](C)C(=O)O)[C@H](C(=O)O)[C@H]2c1ccc2c(c1)OCO2,outcome,[3],inactive
CC1(C)NC(=O)NC1=O,outcome,[21],inactive
O=[Si]=O,outcome,[21],inactive
CN1CCC[C@H]1c1cccnc1,outcome,PPP2CA (gene 5515),inactive
